Compound activity from PubChem BioAssay.
BJeLR viability: MLPCN primary cell-based screen for lethality selective to Ras in HRASV12 cells | BJeLR (HRASV12) viability, CellTiter-Glo ATP luminescence, 48 h | inhibition, % (no concentration beside the values) | hit rate 0.17% among 300,000; in the data active = inhibition above about 50%
MazEF act: activators of E. coli MazEF toxin-antitoxin RNase, primary screen, biochemical, fluorescence, uHTS. activation, % at 20 µM. hit rate 0.32% among 350,000. Endoribonuclease toxin MazF (Escherichia coli (strain K12)), P0AE70. FAM/BHQ RNA-DNA oligo cleavage fluorescence, 5 h. AID 504720, 2011; in the data active = activation above about 50%
Target sequence (P0AE70 whole entry, looked up): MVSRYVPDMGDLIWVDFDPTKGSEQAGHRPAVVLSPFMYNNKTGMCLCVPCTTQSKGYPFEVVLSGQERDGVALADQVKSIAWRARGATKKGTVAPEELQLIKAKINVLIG
SARS 3CLpro inh-1: SARS-CoV 3CLpro protease inhibitors, primary screen, biochemical, quenched FRET. Replicase polyprotein 1ab (Severe acute respiratory syndrome coronavirus), P0C6X7. recombinant SARS-CoV 3CLpro, quenched FRET peptide cleavage. inhibition, % at 6 µM. hit rate 0.14% among 290,000. AID 1706, 2009; in the data active = inhibition above about 12%
CCHF vOTU inh-1: CCHFV vOTU protease inhibitors, primary screen, biochemical, Pep-AMC substrate, fluorescence. Crimean-Congo hemorrhagic fever virus L polyprotein viral ovarian tumor (vOTU) protease …. inhibition, % at 11.5 µM. hit rate 0.55% among 370,000; also: 0% = vehicle wells with enzyme and 100% = no enzyme wells
DUSP3 inh: VHR1 phosphatase inhibitors, primary screen, biochemical, absorbance, uHTS | Dual specificity protein phosphatase 3 (Homo sapiens), P51452 | recombinant VHR phosphatase, pNPP absorbance | inhibition, % at 13.3 µM | hit rate 0.52% among 290,000; in the data active = inhibition above about 50%
Target sequence (P51452 whole entry, looked up): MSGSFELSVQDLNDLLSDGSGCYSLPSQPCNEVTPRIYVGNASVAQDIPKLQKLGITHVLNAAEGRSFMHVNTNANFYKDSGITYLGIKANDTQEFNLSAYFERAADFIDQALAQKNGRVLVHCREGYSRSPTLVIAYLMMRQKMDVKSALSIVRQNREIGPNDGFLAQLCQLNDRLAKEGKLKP
SARS 3CLpro inh-2: confirmation of SARS coronavirus 3C-like protease inhibitors, retest, confirmation, biochemical; shares compounds with SARS 3CLpro inh-1; QFRET protease activity assay, 3CLpro; inhibition, % at 6 µM; hit rate 36% among 380; in the data active = inhibition above about 13%
CCHF vOTU inh-2: CCHFV vOTU protease inhibitors, confirmation, biochemical, Pep-AMC substrate, fluorescence; shares compounds with CCHF vOTU inh-1; Recombinant CCHFV vOTU; inhibition, % at 11.5 µM; hit rate 17% among 1,900; AID 686976, 2013
Starred values were filed as active, the others as inactive; x = not tested or not shown. Hits are enriched below; roughly 1.4% of the tested compounds scored in any of these assays. Rule as the data show it, unless noted: active = inhibition above about 30%; inactive = the rest.

SMILES	BJeLR viability	MazEF act	SARS 3CLpro inh-1	CCHF vOTU inh-1	DUSP3 inh	CCHF vOTU inh-2	others
COc1cc(CCNC2=CC(=O)c3ncccc3C2=O)ccc1O	x	11.2	x	73.5*	x	78.0*
O=C1CCN(C(=O)CCCn2c(=O)oc3ccccc32)CC1	-4.1	-4.7	-0.9	-11.7	20.6	x
O=C(CSc1ccccc1)N1CCC(Oc2cccnc2)CC1	x	x	x	-1.9	x	x
COC(=O)C1CCCN(C(=O)C2CCN(S(=O)(=O)c3cccc4cccnc34)CC2)C1 (stereo not drawn)	x	x	x	-6.4	x	x
COC1C(OC(=O)c2ccc(C)[nH]2)C(O)C(Oc2ccc3c(O)c(NC(=O)c4ccc(O)c(CC=C(C)C)c4)c(=O)oc3c2Cl)OC1(C)C (stereo not drawn)	x	54.7*	13.2*	37.8*	27.7	16.1	SARS 3CLpro inh-2=11.2
O=C1c2ccccc2C(=O)N1CC1=NCCc2ccccc21	-2.5	-12.6	-6.8	39.4*	31.5	-14.8
C/C(=N\N=C(/N)SC1CC(=O)N(c2ccccc2)C1=O)c1cccs1 (stereo not drawn)	6.3	2.1	3.1	10.7	9.7	x
CCc1nnc(N/N=C/c2c(F)cccc2Cl)n1N	-3.0	11.1	1.3	87.5*	-24.2	-12.2
COc1cc(C(C)=O)ccc1Oc1ncnc2c1cnn2-c1ccc(C)c(C)c1	14.0	-5.8	1.0	-18.4	12.6	x
CCSc1nc(C2CC2)cc(-c2cccs2)c1C#N	-5.9	-4.5	-1.8	-12.0	-20.9	x
COC(=O)[C@]12C[C@H](CC(=O)NCc3cccc4ccccc34)C(=O)N(Cc3ccco3)C1=C[C@H](C(C)C)O[C@@H]2C1CC1	x	x	x	12.5	x	x
COc1ccc(CN2C[C@]3(C=C(C)Cn4c(=O)n(-c5ccccc5)c(=O)n43)N=C2NC(=O)c2ccccc2)c(OC)c1	x	x	x	7.5	x	x
CC(C)CNC(=O)OCc1cn(Cc2ccc(F)c(F)c2)nn1	x	x	x	7.6	x	x
CCCCCCC(=O)NC1CCCCN(Cc2cccc(Cl)c2)C1=O (stereo not drawn)	x	x	x	14.9	x	x
COC(=O)C1=C(C)N(Cc2cccc(C(F)(F)F)c2)C(=NCc2ccc(C(F)(F)F)cc2)NC1c1cccc(F)c1 (stereo not drawn)	x	x	x	38.1*	x	3.1
N=c1c2c(-c3ccccc3)c(-c3ccccc3)n(Cc3ccco3)c2ncn1Cc1ccco1	15.4	16.9	6.6	-1.8	3.5	x
CCCCCCCCN1C(=O)[C@H](CC(=O)N2CCCCC2)C[C@@]2(C(=O)OC)CC(C)(C)CC=C12	x	x	x	33.4*	x	12.9
COc1ccccc1C=NN=C(NN=Cc1ccccc1OC)NN=Cc1ccccc1OC	x	-17.1	x	69.0*	x	2.0
O=C(c1ccccc1)c1coc2c1C(=O)c1ccccc1C2=O	6.1	-8.8	3.9	33.5*	4.5	58.7*
N#C/C(=C\Nc1ccc2c(c1)OCCO2)c1nc2ccccc2[nH]1	4.2	6.8	0.7	32.1*	-7.5	3.0
COc1ccc(CNCC#Cc2ccccc2)cc1	x	x	x	-2.1	x	x
COc1ccc(C2C(C(=O)N3CCCC3)c3cc(OC)c(OC)cc3C(=O)N2C)cc1OC (stereo not drawn)	-5.8	2.5	-4.3	30.8*	15.5	-23.0
CCCCCCCCN1C(=O)[C@H](CC(=O)NCc2cccs2)C[C@@]2(C(=O)OCC)CCCC=C12	x	x	x	31.2*	x	13.9
CC(C)(C)OC(=O)NCCCC[C@H](NC(=O)c1[nH]cnc1C(=O)Nc1ccccc1)C(=O)OC(C)(C)C	-0.2	10.3	x	23.1	23.1	x
NS(=O)(=O)c1ccc(Nc2ccc([N+](=O)[O-])c3nonc23)cc1	16.8	-8.0	14.6*	30.9*	11.2	16.9	SARS 3CLpro inh-2=5.9
SMILES	BJeLR viability	MazEF act	SARS 3CLpro inh-1	CCHF vOTU inh-1	DUSP3 inh	CCHF vOTU inh-2	others
C=CCN1[C@@H](CC(C)C)COc2cccc(N3CCSCC3)c2S1(=O)=O	x	x	x	4.3	x	x
COc1ccccc1CNC(=O)COC(=O)C1CCN(c2ccc(C(F)(F)F)cn2)CC1	-1.1	-3.0	x	43.5*	x	-10.3
COc1ccc2ccc3c(c2c1)N=C[C@]1(O3)N(C)c2ccccc2C1(C)C	4.7	1.3	0.5	46.5*	0.0	-2.6
C[C@@H](NC(=O)c1nc[nH]c1C(=O)N[C@@H](CCCCNC(=O)OC(C)(C)C)C(=O)OC(C)(C)C)c1ccccc1	-2.7	8.5	3.5	34.7*	13.9	4.6
COC(=O)C1=C(C)N(Cc2ccc(C(F)(F)F)cc2)C(=NCc2cccc(C(F)(F)F)c2)NC1c1ccccc1C(F)(F)F (stereo not drawn)	x	x	x	7.2	x	x
CCCCOc1ccc(Nc2cc(Cl)ccc2C(=O)O)cn1	-2.9	1.3	7.9	36.9*	19.7	-4.3	SARS 3CLpro inh-2=6.9
Cc1cccn2cc(COc3cccc([N+](=O)[O-])c3)nc12	7.0	2.5	-4.7	5.7	25.1	x
C=CCN1C(=O)[C@H](CC(=O)N2CCOCC2)[C@@]2(C(=O)OCC)CCCC=C12	x	x	x	-14.2	x	x
CC(CN1c2ccccc2Sc2ccccc21)N(C)C (stereo not drawn)	-1.7	6.2	2.1	1.2	-22.3	x
CC(C)C[C@H]1COc2cc(N3CCCC3)ccc2S(=O)(=O)N1C	x	x	x	0.4	x	x
Nc1cc([N+](=O)[O-])cc2oc(-c3ccccc3)cc12	-0.1	14.8	3.5	32.3*	32.2	-11.9
Cc1ccc(Nc2nc(N)nc(CCl)n2)cc1	-0.6	4.3	-0.1	-3.0	31.0	x
CC(=O)N1c2ccccc2N=C(c2ccc(C(F)(F)F)cc2)C1C(=O)NC(C)C (stereo not drawn)	x	x	x	29.8*	x	-14.5
Cc1cc(C(=O)c2ccccc2)c(NC(=O)CCl)s1	4.2	-4.2	75.8*	32.2*	-9.6	-0.9	SARS 3CLpro inh-2=81.3*
COC(=O)C1=C(C)N(Cc2cccc(C(F)(F)F)c2)C(=NCc2ccc(C(F)(F)F)cc2)NC1c1ccc(C(F)(F)F)cc1 (stereo not drawn)	x	x	x	40.2*	x	11.1
Cc1ccc(S(=O)(=O)Nc2ccccc2C(N)=O)cc1	-4.1	8.0	5.6	-11.9	7.2	x
CCn1c2ccccc2c2cc(C=Nn3c(-c4ccccn4)n[nH]c3=S)ccc21	x	x	x	1.1	x	x
Cc1ccc2c(c1)c1c(n2CC(O)CN2CCCCCC2)CCCC1 (stereo not drawn)	0.4	7.9	19.8*	34.6*	-10.0	-1.0	SARS 3CLpro inh-2=-0.1
CC(=O)NC1CCCCN(Cc2ccc(Cl)cc2)C1=O (stereo not drawn)	x	x	x	11.0	x	x
O=C(O)c1cccc(NC2=C(N3CCOCC3)C(=O)c3ccccc3C2=O)c1	-0.1	3.9	0.0	78.7*	21.7	93.3*
COc1cc(/C=N/n2c(C3CCCCC3)n[nH]c2=S)ccc1O	-3.1	-13.0	1.9	31.3*	58.2*	-15.6
CCc1nnc(N/N=C/c2c(C)[nH]c3ccccc23)n1N	x	10.7	1.9	112.4*	28.8	-10.6
CC(C)(C=O)C1=CC(=O)c2ccccc2C1=O	x	-17.9	-2.5	79.3*	47.0	-27.4
Cc1nn(-c2ccc(F)cc2)c(C)c1NS(=O)(=O)c1ccc(Cl)cc1	0.1	-16.0	-2.4	30.2*	-21.5	-8.9
